Screens as filed in PubChem.
UBC13 inh: inhibitors of human UBC13 polyubiquitin chain formation. AID 485273. P61088. TR-FRET. inhibition, % at 20 µM. 330,000 tested, 0.47% active; in the data active = inhibition above about 45%, passing the limit was not always enough
Target sequence (P61088 whole entry, looked up): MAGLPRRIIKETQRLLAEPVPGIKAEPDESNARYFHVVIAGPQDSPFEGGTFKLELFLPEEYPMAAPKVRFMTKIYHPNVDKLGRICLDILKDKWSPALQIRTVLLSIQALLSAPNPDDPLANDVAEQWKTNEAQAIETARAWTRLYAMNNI
NALP1 inh: blocks the NALP1 inflammasome reconstituted in yeast; AID 2071; S. cerevisiae NALP1/ASC/caspase-1 growth, X-gal OD620, 72 h; 280,000 tested, 0.61% active; inhibition, % at 10 µM; in the data active = inhibition mostly above about 24%, no sharp cut-off; inactive = mostly below about 32%
NR3A LBD binder: modulators (binders) of human NR3A ligand-binding domain; NR3A LBD differential scanning fluorimetry, Tm shift; 0% = protein alone, 100% = glycine-bound protein; Tm shift relative to glycine control, % at 25 µM; 340,000 tested, 2.5% active; AID 1259313;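 active = melting temperature shift of at least 10% of the positive control shift, at one fixed dose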
CR mimetic SO: caloric restriction mimetics inhibiting age-related superoxide in yeast | S. cerevisiae aged cells, superoxide DHE fluorescence; active compounds read low | superoxide response (% of plate mean), % at 10 µM | 330,000 tested, 0.18% active | AID 2690;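 active = superoxide response under a set limit, about three screen SD below normal, cut at about 65% in these data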;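 note: yeast aged for seven days with compound at 30 °C before DHE staining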
dFosB act: enhances mouse delta FosB homodimer DNA binding; P13346; purified delta FosB, TAMRA-CDK5 oligo fluorescence polarization; percent of positive-control signal above neutral wells; activation, % at 25 µM; 340,000 tested, 0.99% active; AID 493131;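 active = mean activation above about 17%, with every replicate also reaching it, limit read from the data, passing the limit was not always enough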
Target sequence (P13346 whole entry, looked up): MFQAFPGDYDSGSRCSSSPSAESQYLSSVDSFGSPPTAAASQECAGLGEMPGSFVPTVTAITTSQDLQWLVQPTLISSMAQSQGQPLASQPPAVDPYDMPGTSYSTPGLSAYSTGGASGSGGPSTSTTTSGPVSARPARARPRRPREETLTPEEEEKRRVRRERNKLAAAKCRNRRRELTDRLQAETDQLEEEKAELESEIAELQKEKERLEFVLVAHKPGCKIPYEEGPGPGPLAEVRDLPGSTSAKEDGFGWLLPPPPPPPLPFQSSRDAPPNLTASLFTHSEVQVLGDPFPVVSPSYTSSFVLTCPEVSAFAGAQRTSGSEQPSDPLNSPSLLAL
Large screens that a line does not name were inactive. Sampled rows, rich in hits. Any-hit rate of the full collection: about 4.3%.

CCOC(=O)c1c(C)n(C)c2cc(Br)c(OC)cc12	NR3A LBD binder 11
CC(=O)N1CSCC1C(=O)NNS(=O)(=O)c1ccccc1 (stereo not given)	none (no result: dFosB act)
Cc1ccc(C(=O)N2CCOCC2)cc1S(=O)(=O)N1CCOCC1	NR3A LBD binder 11.7
COc1ccc(C2=C(CN(C)C)C(c3ccccc3)c3ccccc3O2)cc1 (stereo not given)	NR3A LBD binder 11, dFosB act inconclusive
Cc1cccc(N2C(=O)C3C4CC(=O)C(c5ccccc54)C3C2=O)c1C (stereo not given)	NR3A LBD binder 10.7
O=C(CSc1nc(-c2ccc(Cl)cc2)cs1)Nc1cccc([N+](=O)[O-])c1	NR3A LBD binder 27
CCOC(=O)c1c(C)n(C)c2cc(Br)c(C(=O)OC)cc12	none
O=[N+]([O-])c1cccnc1NCCc1c[nH]c2ccccc12	none
CCN(CC)C(=S)SSC(=S)N(CC)CC	NALP1 inh 102.2
COCCN(C(=O)c1cc(Cl)nc2ccccc12)c1c(N)n(Cc2ccccc2)c(=O)[nH]c1=O	none (no result: NALP1 inh)
COc1ccc(C(=O)C2CCCN(C(=O)c3ccc4nccnc4c3)C2)c(C)c1 (stereo not given)	none
C#CCOCCOCCOCCNc1nc(N2CCN(C(=O)[C@H](CCCCN)n3cc([C@@H](N)CO)nn3)CC2)nc(N2CCN(C(=O)[C@H](Cc3cc4ccccc4[nH]3)n3cc([C@@H](N)Cc4ccc(O)cc4)nn3)CC2)n1	UBC13 inh 106 (no result: NR3A LBD binder, dFosB act)
O=C(NN=Cc1ccc2c(c1)OCO2)c1ccncc1	NR3A LBD binder 25.1 (no result: UBC13 inh, NALP1 inh, CR mimetic SO)
CCn1ccnc1CN(C)Cc1cn(-c2ccc(C)cc2)nc1-c1cccc(C)c1	NR3A LBD binder 24
O=C1Nc2ccccc2N=C(c2ccccc2)c2ccccc21	none (no result: dFosB act)
COc1ccc([N+](=O)[O-])cc1N(CC(=O)N1CCOCC1)S(C)(=O)=O	NALP1 inh 42
COc1ccc(NC(=O)CN(C)C(=O)c2cn(-c3ccccc3)nc2-c2ccc(Cl)cc2)cc1	NR3A LBD binder 27.4 (no result: NALP1 inh)
CN1CCN(C(c2ccc(Cl)cc2)c2cc(Cl)c3cccnc3c2O)CC1 (stereo not given)	NR3A LBD binder 34
CN=Cc1nc(-c2ccccc2)oc1O	none
O=C(Nc1cccc(F)c1)N1CC=C(c2ccc(Cl)cc2)CC1	NALP1 inh 39.0
CCC(=O)OCC(=O)[C@@]1(OC(=O)CC)[C@@H](C)C[C@H]2[C@@H]3CCC4=CC(=O)C=C[C@]4(C)[C@@]3(Cl)[C@@H](O)C[C@@]21C	none (no result: NALP1 inh)
CCOc1ccc(N2C(=O)CC(NC3CCN(C(=O)c4cccs4)CC3)C2=O)cc1 (stereo not given)	none
Oc1ccc(/C=N/Nc2ccnc3cc(Cl)ccc23)c(O)c1	NR3A LBD binder 27, dFosB act inconclusive (no result: NALP1 inh)
Cn1c(N=Nc2ccc(N3CCOCC3)cc2)[n+](C)c2ccccc21	dFosB act 40 (no result: UBC13 inh, CR mimetic SO)
O=c1c2cc(N3CCOCC3)ccc2[nH]c(=S)n1Cc1ccc(Cl)cc1	NR3A LBD binder 38
Cc1ccc(C(=O)NCc2cccnc2)cc1S(=O)(=O)N1CCCCCC1	none
CCCCCCCCCCCCCCCC[n+]1ccccc1	none (no result: UBC13 inh, NALP1 inh, CR mimetic SO)
COc1ccc2cc(Br)ccc2c1CC(=O)NC(C)(C)C	none
COc1ccc(N2CCN(CCCNC(=O)C(=O)c3c(C)[nH]c4ccccc34)CC2)cc1	none
CC(C)C(Cl)=NOC(=O)Nc1ccc(F)cc1	none (no result: UBC13 inh, NALP1 inh, CR mimetic SO)
COc1ccc(CCC(=O)Nc2ccc(Cn3ccnc3)cc2)cc1	none
C#CCOCCOCCOCCNc1nc(N2CCN(C(=O)Cn3cc(CCCN=C(N)N)nn3)CC2)nc(N2CCN(C(=O)[C@H](CCCCN)n3cc(CCCC)nn3)CC2)n1	none (no result: NALP1 inh)
O=C(Nc1ccc(Cl)cc1)c1cc(Br)ccc1OCC(=O)N1CCOCC1	none
Fc1ccc(NC(=S)Nc2ccc(Br)cc2)cc1	NR3A LBD binder 15
Clc1ccc2c(N/N=C/c3ccc(Br)cc3)ccnc2c1	NALP1 inh 54, NR3A LBD binder 33, dFosB act 34 (no result: UBC13 inh)
CC(C)N(Cc1nccn1C)C(=O)c1ccc2oc(Cc3ccccc3)nc2c1	none (no result: CR mimetic SO)
Cc1noc(C)c1S(=O)(=O)N(C)C[C@H]1Oc2ccc(NS(=O)(=O)c3ccccc3)cc2C(=O)N([C@H](C)CO)C[C@@H]1C	none (no result: NALP1 inh)
Cc1ccccc1NCC(=O)N/N=C/c1ccc([N+](=O)[O-])cc1	none
CC(=O)c1ccc(NC(=O)c2ccc(C)c(Br)c2)cc1	NR3A LBD binder 28
CCOC(=O)c1c(CN2CCN(C)CC2)oc2ccc(OC)cc12	none
COc1ccc(N(CC(=O)Nc2ccc(Cl)cc2)S(=O)(=O)c2c(C)n[nH]c2C)cc1	none
Cc1ccc(NC(=S)Nc2ccc(OC(F)F)c(Cl)c2)cc1F	NR3A LBD binder 32
COC(=O)CN1C(=S)N(c2ccc(Cl)cc2)C(=O)C1CC(=O)Nc1ccc(F)cc1 (stereo not given)	NR3A LBD binder 27
O=C(Nc1cccc(Cl)c1)Nc1nnc(-c2ccncc2)s1	NR3A LBD binder 27
Cc1ccc(C(=O)COC(=O)[C@@H](NC(=O)c2ccco2)C(C)C)s1	none (no result: NALP1 inh)
N#Cc1c(NC(=S)NC(=O)c2ccccc2)sc2c1CCC2	NR3A LBD binder 11
COc1cc2nc(NC(=O)c3ccco3)sc(=O)c2cc1OC	NR3A LBD binder 14.8 (no result: NALP1 inh)
CCOC(=O)c1cnc(SCC(=O)Nc2cc(OC)cc(OC)c2)nc1N	none
COc1ccc(C(CNC(=O)c2cccc(NS(=O)(=O)c3ccc(Br)cc3)c2)N(C)C)cc1 (stereo not given)	none (no result: NALP1 inh, NR3A LBD binder)
COc1ccc(C(=O)/C=C/Nc2ccc(S(=O)(=O)Nc3cccc(C(C)=O)c3)cc2)cc1	NR3A LBD binder 13
CCCN1C(=O)c2ccc(C(=O)NCc3ccco3)cc2C1=O	none
CC(C)CSC1=NSC2=NC(=O)/C(=C\c3cccs3)C(=N)N12	NR3A LBD binder 10.6
C#CCOCCOCCOCCNc1nc(N2CCN(C(=O)C(Cc3ccc(O)cc3)n3cc(C(N)CC(C)C)nn3)CC2)nc(N2CCN(C(=O)C(Cc3cc4ccccc4[nH]3)n3cc(C(N)C(C)CC)nn3)CC2)n1 (stereo not given)	UBC13 inh 77 (no result: NR3A LBD binder, dFosB act)
COC(=O)c1cc(OC)c(OC)cc1NC(=O)c1ccc(OC)c(OC)c1	dFosB act 19
CC(=O)N1CCc2c(sc(NC(=O)Cc3ccccc3)c2C#N)C1	none
COc1ccc(C(=O)/C=C/Nc2cccc(O)c2)cc1	NR3A LBD binder 19
COc1ccc(NC(=O)CSc2nc(N3CCCCC3)nc(N3CCCCC3)n2)cc1	NR3A LBD binder 13
Cc1cc(C(=O)N/N=C/c2ccc(OC(=O)c3ccccc3Br)cc2)n[nH]1	NR3A LBD binder 11.9
CCN1CCc2c(sc(NC(=O)Cc3ccccc3)c2C(N)=O)C1	none
O=C(NC(NC(=S)Nc1c(Cl)cc(Cl)cc1Cl)C(Cl)(Cl)Cl)OCc1ccccc1 (stereo not given)	NR3A LBD binder 21
COc1ccc(CCNC(=O)C(=O)NCCC2CCCCN2S(=O)(=O)c2ccccc2)cc1 (stereo not given)	NR3A LBD binder 11 (no result: NALP1 inh)
CCCN1CCN(S(=O)(=O)c2ccc(-n3cnnn3)cc2)CC1	none
COc1ccc(/C=N/NC(=O)c2c(C)nnn2-c2nonc2N)cc1OC	NR3A LBD binder 19
Cc1c(C#N)sc(C(N)=O)c1C	none
